# Results taken from PubChem BioAssay (NCATS).
# Values without a mark were called inactive. Results filed as inconclusive are left out. Calls of active or inactive are those of the source. Unless noted, calls follow the shape of the dose curve; as a rule, active = well fitted curve in the direction sought with a large enough effect; inconclusive = small, poorly fitted or top-dose-only effect, or another doubt; inactive = no such curve, though single readings can be large; an effect the other way counts as inactive or inconclusive.
# Experiments:
# [1] = biological target: Lysosomal acid glucosylceramidase (Homo sapiens) (UniProt P04062); experiment: Glucocerebrosidase-p2 (AID 348; in the data active = potency below about 10 µM; also: potency is read from the fitted curve at half-maximal effect); conditions: purified GBA, blue fluorogenic substrate, 40 min
# Lysosomal acid glucosylceramidase (Homo sapiens), sequence (P04062 whole entry, looked up): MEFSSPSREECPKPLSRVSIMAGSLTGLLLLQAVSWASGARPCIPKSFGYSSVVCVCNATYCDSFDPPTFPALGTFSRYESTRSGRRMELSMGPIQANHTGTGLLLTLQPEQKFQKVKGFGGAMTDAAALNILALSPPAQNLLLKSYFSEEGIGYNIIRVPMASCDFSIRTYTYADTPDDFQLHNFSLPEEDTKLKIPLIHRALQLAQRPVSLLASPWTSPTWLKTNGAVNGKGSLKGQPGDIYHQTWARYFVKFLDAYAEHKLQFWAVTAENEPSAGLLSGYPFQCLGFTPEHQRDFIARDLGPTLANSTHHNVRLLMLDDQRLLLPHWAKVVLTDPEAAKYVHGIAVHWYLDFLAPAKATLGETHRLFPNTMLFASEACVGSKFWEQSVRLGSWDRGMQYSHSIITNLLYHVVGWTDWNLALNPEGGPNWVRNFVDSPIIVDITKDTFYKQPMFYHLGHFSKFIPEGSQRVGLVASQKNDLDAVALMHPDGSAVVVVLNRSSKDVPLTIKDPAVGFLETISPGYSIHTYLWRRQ
# How it was run: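 Normal human glucocerebrosidase (0.2 nM) with blue fluorogenic substrate (80 uM final) in citrate/phosphate pH 5.9 with 10mM sodium taurocholate, 0.01% tween-20; 40 min RT, NaOH/glycine stop; fluorescence Ex 365/Em 440; AC50 from a titration from 0.6 nM upwards.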
# [2] = AP1 Signaling Pathway (AID 357; active = well fitted curve in either direction with a large enough effect, not every such curve was filed as active; also: % is scaled to controls: 0 for no effect and ±100 for the full control effect); conditions: ME-180 AP-1-bla reporter, EGF-induced, beta-lactamase ratio, 5 h; at 7.69 µM (top of the series) unless noted
# How it was run: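 In this screen, ME-180 cells in Opti-MEM with 0.5% dialyzed FBS received EC50 EGF and compound titrations for 5 h. AP-1 reporter beta-lactamase was detected via CCF4 ratio, giving AC50 for positive and negative modulators.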
# [3] = biological target: Cytochrome P450 1A2 (Homo sapiens) (UniProt P05177); experiment: p450-cyp1a2 (AID 410; calls by dose curve; also: potency is read from the fitted curve at half-maximal effect)
# Cytochrome P450 1A2 (Homo sapiens), sequence (P05177 whole entry, looked up): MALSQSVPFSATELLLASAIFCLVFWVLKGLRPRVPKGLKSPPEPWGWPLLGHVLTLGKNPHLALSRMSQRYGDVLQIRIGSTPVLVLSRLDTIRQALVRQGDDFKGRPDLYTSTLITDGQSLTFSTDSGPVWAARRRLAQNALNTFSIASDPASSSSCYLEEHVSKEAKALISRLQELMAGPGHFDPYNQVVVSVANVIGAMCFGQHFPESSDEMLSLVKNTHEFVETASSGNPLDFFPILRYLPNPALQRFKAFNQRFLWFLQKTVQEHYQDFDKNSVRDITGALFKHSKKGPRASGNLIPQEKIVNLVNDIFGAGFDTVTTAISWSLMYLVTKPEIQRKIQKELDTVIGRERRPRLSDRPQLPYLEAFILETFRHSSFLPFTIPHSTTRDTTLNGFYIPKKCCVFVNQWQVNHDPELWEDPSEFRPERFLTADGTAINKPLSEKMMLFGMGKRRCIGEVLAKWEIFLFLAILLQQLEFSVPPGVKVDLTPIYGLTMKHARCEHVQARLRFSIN
# How it was run: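 20nM CYP1A2, 100uM Luciferin-ME (=Km), 100mM KPO4; cpd 10 min RT; +NADPH regen, 60 min RT; stop/detect 20 min; luminescence. Normalized to furafylline 57 uM = full inhibition.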
# [4] = NFAT Signaling Pathway (AID 444; active = well fitted curve in either direction with a large enough effect, not every such curve was filed as active;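 also: carbachol stimulus at about its EC50 of 1 µM final; % is scaled to controls: 0 for no effect and ±100 for the full control effect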); conditions: Jurkat NFAT-bla M1, carbachol, beta-lactamase ratio, 5 h; at 7.69 µM (top of the series) unless noted
# How it was run: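 Jurkat cells carrying an NFAT-driven β-lactamase reporter and co-transfected muscarinic M1 receptor were treated with compound plus carbachol (1 uM final, an EC50 level) for 5 h at 37 °C. CCF4 loading followed for 1 h at RT; 460/530 nm ratio gave %activity.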
# [5] = Stat Signaling Pathway (AID 446; active = well fitted curve in either direction with a large enough effect, not every such curve was filed as active;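 also: ME-180 cervical cancer cells given 40 pM IL-6 alongside compound; SIE-controlled beta-lactamase reporter measured as 460/530 nm FRET emission ratio; % is scaled to controls: 0 for no effect and ±100 for the full control effect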); conditions: ME-180 SIE beta-lactamase reporter, IL-6 stimulated, 5 h; at 7.69 µM (top of the series) unless noted
# How it was run: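 Normalization used AC90 stimulation (300 pM IL-6) and AC90 inhibition (125 nM pan-JAK inhibitor at 40 pM IL-6). The underlying signal is SIE-driven beta-lactamase in ME-180 cells after 5 h IL-6 exposure with compound.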
# [6] = biological target: Glucocorticoid receptor (Homo sapiens) (UniProt P04150); experiment: GR-GFP Redistribution (AID 450;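 active = compounds whose dose series gives a full or clear partial fitted curve of increased nuclear translocation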; also: potency is read from the fitted curve at half-maximal effect); conditions: U2OS GR-GFP nuclear translocation, laser cytometry, 2 h
# Glucocorticoid receptor (Homo sapiens), sequence (P04150 whole entry, looked up, the tested form may be a part): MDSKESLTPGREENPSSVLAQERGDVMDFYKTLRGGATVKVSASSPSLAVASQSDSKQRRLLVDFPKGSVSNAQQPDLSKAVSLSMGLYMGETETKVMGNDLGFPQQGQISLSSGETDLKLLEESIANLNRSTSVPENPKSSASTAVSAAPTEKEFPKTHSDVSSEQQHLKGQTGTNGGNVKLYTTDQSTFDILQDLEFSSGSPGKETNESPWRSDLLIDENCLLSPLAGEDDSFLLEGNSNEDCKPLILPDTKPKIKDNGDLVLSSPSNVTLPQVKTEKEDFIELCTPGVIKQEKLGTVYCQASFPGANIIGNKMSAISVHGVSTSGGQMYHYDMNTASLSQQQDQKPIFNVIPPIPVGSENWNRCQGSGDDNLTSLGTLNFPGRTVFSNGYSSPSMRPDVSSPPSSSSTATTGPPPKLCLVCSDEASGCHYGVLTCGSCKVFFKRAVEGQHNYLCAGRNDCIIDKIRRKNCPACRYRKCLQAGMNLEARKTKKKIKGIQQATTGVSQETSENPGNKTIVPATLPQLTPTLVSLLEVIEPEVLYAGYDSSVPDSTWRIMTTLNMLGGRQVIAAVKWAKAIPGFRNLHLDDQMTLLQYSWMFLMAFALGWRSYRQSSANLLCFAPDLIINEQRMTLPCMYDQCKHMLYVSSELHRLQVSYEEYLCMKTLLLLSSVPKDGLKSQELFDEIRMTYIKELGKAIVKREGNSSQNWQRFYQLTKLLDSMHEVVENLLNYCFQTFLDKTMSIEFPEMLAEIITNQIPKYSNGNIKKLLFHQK
# [7] = biological target: Glucocorticoid receptor (Homo sapiens) (UniProt P04150); experiment: GR-EFC Redistribution (AID 451; calls by dose curve; also: potency is read from the fitted curve at half-maximal effect); conditions: CHO-K1 GR-EFC translocation, beta-gal luminescence, 2 h
# How it was run: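 CHO-K1 cells stably expressing nuclear-localized β-gal enzyme acceptor and GR fused C-terminally to the enzyme donor fragment; ligand-driven nuclear translocation restores β-gal by complementation. Compounds titrated up to 46 uM final, 2 h at 37 °C; luminescence read.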
# [8] = biological target: Mitogen-activated protein kinase 10 (Mus musculus) (UniProt Q61831); experiment: JNK3 AlphaScreen Assay (AID 530; active = well fitted curve in either direction with a large enough effect, not every such curve was filed as active;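 also: kinase came from lysate of stimulated human HepG2 cells; signal reports phosphorylation of biotinylated GST-cJun 1-79 at Ser73 with 10 µM ATP; % is scaled to controls: 0 for no effect and ±100 for the full control effect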)
# How it was run: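 Biotinylated GST-cJun(1-79) served as substrate for JNK3 in HepG2 lysates stimulated with IL-1beta and TNF-alpha. ATP was 10 uM final, pH 7.6. Ser73 phosphorylation was quantified by AlphaScreen (680 nm excitation).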
# [9] = biological target: 3',5'-cyclic-AMP phosphodiesterase 4B (Homo sapiens) (UniProt Q07343); experiment: qHTS Assay for Inhibitors of PDE-IV (AID 607; active = well fitted activation curve with a large enough effect in the main read-out, with a control signal flat, not every such curve was filed as active; also: % of control where 0% means no effect)
# 3',5'-cyclic-AMP phosphodiesterase 4B (Homo sapiens), sequence (Q07343 whole entry, looked up): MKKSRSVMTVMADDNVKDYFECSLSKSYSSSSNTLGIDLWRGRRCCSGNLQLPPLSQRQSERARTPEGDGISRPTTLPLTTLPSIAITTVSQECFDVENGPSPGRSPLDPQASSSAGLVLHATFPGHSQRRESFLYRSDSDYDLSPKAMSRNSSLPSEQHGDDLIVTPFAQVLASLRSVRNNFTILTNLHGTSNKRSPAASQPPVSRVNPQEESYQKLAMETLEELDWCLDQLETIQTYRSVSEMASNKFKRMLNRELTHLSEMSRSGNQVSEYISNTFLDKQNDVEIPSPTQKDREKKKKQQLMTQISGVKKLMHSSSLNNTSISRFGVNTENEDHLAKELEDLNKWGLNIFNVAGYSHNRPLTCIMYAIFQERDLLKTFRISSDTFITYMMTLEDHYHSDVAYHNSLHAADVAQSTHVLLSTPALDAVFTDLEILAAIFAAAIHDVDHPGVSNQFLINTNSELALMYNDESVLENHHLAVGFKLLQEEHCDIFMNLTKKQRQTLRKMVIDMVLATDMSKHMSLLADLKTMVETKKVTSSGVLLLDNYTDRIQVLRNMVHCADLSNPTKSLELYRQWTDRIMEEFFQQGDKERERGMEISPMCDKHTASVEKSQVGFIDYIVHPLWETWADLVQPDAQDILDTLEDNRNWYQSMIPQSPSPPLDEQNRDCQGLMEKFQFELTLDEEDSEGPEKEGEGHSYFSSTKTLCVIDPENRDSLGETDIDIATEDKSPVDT
# How it was run: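 HEK293 ACTOne cells with CNG channel (1000/well), endogenous PDE4; membrane potential dye, compounds up to 22.9 uM final. Fluorescence Ex 535/Em 590; RO 20-1724 (100 uM final) as reference.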
# [10] = biological target: Dual specificity protein kinase CLK4 (Homo sapiens) (UniProt Q9HAZ1); experiment: qHTS Assay for Inhibitors of CDC-like Kinase 4 (ADP-FP Assay) (AID 1795);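 also: recombinant human CLK4 phosphorylating RS repeat peptide at 1 µM ATP; % is scaled to controls: 0 for no effect and ±100 for the full control effect; nearly all actives have a fitted effect of over 60% in size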
# Dual specificity protein kinase CLK4 (Homo sapiens), sequence (Q9HAZ1 whole entry, looked up): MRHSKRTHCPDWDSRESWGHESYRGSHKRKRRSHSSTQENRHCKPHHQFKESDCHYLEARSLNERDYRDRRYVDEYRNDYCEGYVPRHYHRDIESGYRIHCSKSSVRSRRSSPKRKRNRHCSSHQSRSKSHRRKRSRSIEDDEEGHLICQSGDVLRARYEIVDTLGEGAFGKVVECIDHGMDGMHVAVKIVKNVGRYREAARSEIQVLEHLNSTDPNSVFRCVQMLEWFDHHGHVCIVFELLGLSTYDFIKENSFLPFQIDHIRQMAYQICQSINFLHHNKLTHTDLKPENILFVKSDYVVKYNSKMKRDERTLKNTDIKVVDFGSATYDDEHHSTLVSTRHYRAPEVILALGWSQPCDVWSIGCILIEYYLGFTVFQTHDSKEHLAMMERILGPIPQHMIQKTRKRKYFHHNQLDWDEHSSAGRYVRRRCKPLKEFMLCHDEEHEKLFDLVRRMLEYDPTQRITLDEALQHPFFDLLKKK
# How it was run: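 Kinase activity was followed as ADP output, converted from fluorescence polarization with a calibration curve. Reactions ran one hour at low ATP (1 uM) with RS peptide substrate.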
# [11] = biological target: Ubiquitin carboxyl-terminal hydrolase 1 (Homo sapiens) (UniProt O94782); experiment: Inhibitors of USP1/UAF1: Pilot qHTS (AID 504865);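 also: rhodamine fluorescence freed from ubiquitin-rhodamine substrate followed over time; top concentration of the series differs between compounds; % is scaled to controls: 0 for no effect and ±100 for the full control effect; nearly all actives have a fitted effect of over 35% in size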
# Ubiquitin carboxyl-terminal hydrolase 1 (Homo sapiens), sequence (O94782 whole entry, looked up): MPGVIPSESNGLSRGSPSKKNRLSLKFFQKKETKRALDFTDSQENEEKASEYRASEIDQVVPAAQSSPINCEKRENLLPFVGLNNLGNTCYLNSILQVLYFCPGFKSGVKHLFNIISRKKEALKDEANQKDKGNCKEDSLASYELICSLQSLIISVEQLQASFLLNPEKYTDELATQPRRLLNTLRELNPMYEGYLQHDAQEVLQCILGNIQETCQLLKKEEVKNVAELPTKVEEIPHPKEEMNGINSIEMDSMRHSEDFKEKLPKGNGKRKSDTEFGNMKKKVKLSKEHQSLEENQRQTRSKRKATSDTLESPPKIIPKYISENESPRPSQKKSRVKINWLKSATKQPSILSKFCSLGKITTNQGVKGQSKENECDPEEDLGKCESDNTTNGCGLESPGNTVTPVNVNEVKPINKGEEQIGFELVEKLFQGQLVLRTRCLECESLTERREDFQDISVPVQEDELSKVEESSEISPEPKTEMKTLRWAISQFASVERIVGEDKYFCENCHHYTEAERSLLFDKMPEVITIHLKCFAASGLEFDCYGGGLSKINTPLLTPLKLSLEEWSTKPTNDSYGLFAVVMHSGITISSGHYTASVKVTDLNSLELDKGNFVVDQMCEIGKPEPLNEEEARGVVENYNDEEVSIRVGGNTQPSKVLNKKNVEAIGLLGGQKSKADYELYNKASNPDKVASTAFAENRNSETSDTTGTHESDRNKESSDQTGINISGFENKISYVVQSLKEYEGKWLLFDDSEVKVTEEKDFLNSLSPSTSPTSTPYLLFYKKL
# How it was run: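 Enzyme-free wells gave the negative control, while test wells held 1nM USP1/UAF1 preincubated with compound for 15 min at room temperature. Ub-Rho at 150nM final started the reaction, and fluorescence at 480/540 nm was recorded kinetically.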
# [12] = Primary qHTS for small molecule stabilizers of the endoplasmic reticulum resident proteome: Secreted ER Calcium Modulated Protein (SERCaMP) assay (AID 1508630); also: % is scaled to controls: 0 for no effect and ±100 for the full control effect
# How it was run: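 The SH-SY5Y reporter protocol was run at 3 concentrations up to 38.3 uM (primary) or 11 concentrations (follow-up): 16 h compound, 100 nM thapsigargin for 4 h, then extracellular luciferase luminescence.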
# [13] = biological target: Cytochrome P450 3A4 (Homo sapiens) (UniProt P08684); experiment: qHTS Assay for Inhibitors and Substrates of Cytochrome P450 3A4 (AID 884); also: potency is read from the fitted curve at half-maximal effect; nearly all actives have a fitted effect of over 50% in size
# Cytochrome P450 3A4 (Homo sapiens), sequence (P08684 whole entry, looked up): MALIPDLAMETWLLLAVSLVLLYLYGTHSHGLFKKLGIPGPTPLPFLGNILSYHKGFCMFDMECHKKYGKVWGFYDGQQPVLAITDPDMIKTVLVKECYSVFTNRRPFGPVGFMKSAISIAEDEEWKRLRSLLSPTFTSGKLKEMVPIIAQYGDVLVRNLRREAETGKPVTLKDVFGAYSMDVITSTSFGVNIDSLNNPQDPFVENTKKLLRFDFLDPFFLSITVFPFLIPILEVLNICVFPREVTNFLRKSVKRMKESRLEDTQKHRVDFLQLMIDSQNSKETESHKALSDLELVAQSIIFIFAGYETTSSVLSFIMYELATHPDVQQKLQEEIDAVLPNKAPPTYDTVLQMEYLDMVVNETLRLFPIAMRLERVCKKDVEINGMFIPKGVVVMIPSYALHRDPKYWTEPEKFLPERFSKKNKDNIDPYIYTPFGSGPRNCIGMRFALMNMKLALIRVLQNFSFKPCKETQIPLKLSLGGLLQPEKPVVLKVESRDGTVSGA
# How it was run: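 Luminescent readout of luciferin produced by CYP3A4 (20 nM) dealkylation of Luciferin-PPXE, 25 uM (its KM). NADPH-driven reaction ran 60 min at RT after 10 min compound preincubation; data scaled to 57 uM ketoconazole as 100% inhibition.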
# [14] = biological target: Cytochrome P450 3A4 (Homo sapiens) (UniProt P08684); experiment: qHTS Assay for Activators of Cytochrome P450 3A4 (AID 885); also: nearly all actives have a fitted effect of over 65% in size
# How it was run: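 Human CYP3A4 dealkylates Luciferin-PPXE to luciferin, which luciferase detection converts to light. Substrate was at its KM (25uM), buffer 200mM KPO4, reaction 60 min at RT.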
# [15] = biological target: Dual specificity protein kinase CLK4 (Homo sapiens) (UniProt Q9HAZ1); experiment: qHTS Assay for Inhibitors of CDC-like Kinase 4 (ADP-Glo Assay) (AID 1771); also: potency is read from the fitted curve at half-maximal effect; nearly all actives have a fitted effect of over 70% in size
# How it was run: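 25 nM Clk4, 100 uM RS peptide, 1 uM ATP (final); 2 mM MgCl2, 0.5 mM EGTA, 2.5 mM DTT, 0.01% Triton X-100; 1 hr RT. ADP-Glo readout: ATP depletion 45 min, conversion/luciferase 30 min, luminescence.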
# [16] = biological target: Cytochrome P450 2C19 (Homo sapiens) (UniProt P33261); experiment: qHTS Assay for Inhibitors and Substrates of Cytochrome P450 2C19 (AID 899); also: potency is read from the fitted curve at half-maximal effect; nearly all actives have a fitted effect of over 60% in size
# Cytochrome P450 2C19 (Homo sapiens), sequence (P33261 whole entry, looked up): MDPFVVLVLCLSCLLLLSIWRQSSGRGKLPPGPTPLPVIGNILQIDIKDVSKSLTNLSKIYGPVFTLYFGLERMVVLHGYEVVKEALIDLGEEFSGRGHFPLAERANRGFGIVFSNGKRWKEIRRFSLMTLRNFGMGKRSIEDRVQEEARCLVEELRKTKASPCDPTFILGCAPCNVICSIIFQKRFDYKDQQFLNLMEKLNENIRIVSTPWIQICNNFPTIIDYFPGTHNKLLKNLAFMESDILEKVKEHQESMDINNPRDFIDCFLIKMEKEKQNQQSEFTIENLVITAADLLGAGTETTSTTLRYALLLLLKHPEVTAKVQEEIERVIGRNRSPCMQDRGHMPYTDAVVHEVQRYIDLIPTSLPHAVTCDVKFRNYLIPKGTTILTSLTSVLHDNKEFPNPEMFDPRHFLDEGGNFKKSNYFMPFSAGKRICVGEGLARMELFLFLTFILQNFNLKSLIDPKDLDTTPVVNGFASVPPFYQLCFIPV
# How it was run: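 Human CYP2C19 (5nM) with Luciferin-H EGE at 10uM (its KM) in 50mM KPO4 was preincubated with compound for 10 min at 37C. NADPH regeneration started a 60 min 37C reaction. Luciferin was read by luminescence, normalized to 57uM ketoconazole.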
# [17] = qHTS Assay for Identification of Small Molecule Agonists for Hypoxia Response Element Signaling Pathway (AID 914; active = well fitted activation curve with a large enough effect in the signal ratio, with a control signal flat, not every such curve was filed as active; the % refers to the signal ratio; also: % of control where 0% means no effect); conditions: ME-180 (cervical carcinoma) HRE-bla reporter, beta-lactamase ratio, CoCl2, 17 h; activation: stronger effect = higher value
# How it was run: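 Compounds in a titration series were added to ME-180 reporter cells alongside an EC50 level of CoCl2. After 17 hours, beta-lactamase activity was read as the 460nm/530nm emission ratio of CCF4, giving AC50 values.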
# [18] = biological target: Cytochrome P450 2D6 (Homo sapiens) (UniProt P10635); experiment: qHTS Assay for Inhibitors and Substrates of Cytochrome P450 2D6 (AID 891); also: potency is read from the fitted curve at half-maximal effect; nearly all actives have a fitted effect of over 60% in size
# How it was run: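 Luminescent read-out of luciferin formed by 5 nM human CYP2D6 demethylating 30 uM Luciferin-ME EGE (Km level) over 60 min at room temperature after NADPH regeneration addition. Data normalized to full inhibition by 1.43 uM quinidine.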
Structure (SMILES),Potency [1] [µM],"activity change, negative = inhibition [2] [%]",Potency [3],"activity change, negative = inhibition [4] [%]","activity, negative = inhibition [5] [%]",Potency [6] [µM],Potency [7] [µM],Potency [8],Potency [9],Potency [10],Potency [11],outcome [12],Potency [13],Potency [14],Potency [15],Potency [16],activation [17] [%],Potency [18]
COCCn1c(=O)c(-c2cccc(C#N)c2)nc2cnc(Nc3ccccc3)nc21,> 11.4,-6.21,2.51 µM (active),3.3,-15.6,> 9.22,> 46,inactive,inactive,inactive,inactive,inactive,,,,,,
COc1ccc2[nH]cc(CCNc3cc(-c4cccnc4)ncn3)c2c1,> 11.4,-10.1,3.16 µM (active),15.6,-2.74,> 46,> 46,,inactive,,inactive,inactive,3.98 µM (active),inactive,15.8 µM (active),,,
COc1ccccc1-c1cncnc1NCc1cccs1,> 11.4,0.247,3.16 µM (active),-3.21,-6.68,> 46,> 46,inactive,,inactive,inactive,inactive,0.398 µM (active),inactive,,2 µM (active),,
Cc1cnc(CNc2ccnc(-c3cccc(NS(C)(=O)=O)c3)n2)cn1,> 11.4,-6.82,20 µM (active),13.5,4.11,> 46,> 46,inactive,inactive,inactive,inactive,inactive,,inactive,,,,
COc1ccccc1-c1cc(NCc2cnc(C)cn2)ncn1,> 11.4,5.08,12.6 µM (active),2.34,2.04,> 46,> 46,inactive,inactive,,inactive,inactive,,,28.2 µM (active),,25.8,
CN(Cc1ccco1)c1ccnc(-c2cccnc2)n1,> 11.4,16.2,0.794 µM (active),-13.4,17.8,> 46,> 46,inactive,inactive,inactive,inactive,inactive,,inactive,,6.31 µM (active),,7.94 µM (active)
